For seven molecules, growth results are on record in PubChem BioAssay (NCI).

Where “and” joins values, the source holds several entries; their conditions need not be identical. Identical values can stand only once. This is part of a sample that, as a whole, favours compounds with a hit. Of some 83,000 tested, about 20% had one in any assay.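 Cells were grown in 96-well plates and exposed to the test compound at a single concentration for 48 hours; results are reported as percent growth, with values below 10 considered active.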 Calls of active or inactive are those of the source.

Some test systems named below: NCI-H23 lung; NCI-H226 lung; HOP-62 NSCLC; NCI-H460 lung; HOP-92 NSCLC; NCI-H522 lung; A549/ATCC NSCLC; 786-0 renal; COLO 205 colon; DU-145 prostate; K-562 leukemia; MALME-3M melanoma; MDA-MB-231 breast; RXF 393 renal; SF-268 CNS; SF-295 CNS; SF-539 CNS; UACC-257 melanoma; M14 melanoma.
Holding throughout (test): NCI-60 one-dose screen, 48 h (100 = growth as untreated, 0 = no growth, -100 = all killed)
What all share (settings): 10 µM unless noted

Consider `Cc1ccc(C(=Nc2ccccc2)N=P(c2ccccc2)(c2ccccc2)c2ccccc2)cc1`, for which the growth in the test with NCI-H23 lung was -24.5% (active); with NCI-H226 lung it was -46.2% (active); in the test on HOP-62 NSCLC, -90.2% (active); in the test with NCI-H460 lung, -75.2% (active); in the test on HOP-92 NSCLC, -43.1% (active); with NCI-H522 lung, -55.8% (active). Moreover, the growth with A549/ATCC NSCLC is 6.89% (active); with 786-0 renal it was -55% (active); in the test with COLO 205 colon, -87.8% (active); in the test on DU-145 prostate, -0.576% (active); with K-562 leukemia, 15.6% (inactive); with MALME-3M melanoma, -67.8% (active). Further, the growth is -41% (active) with MDA-MB-231 breast; -23.3% (active) with RXF 393 renal; -0.449% (active) in the test with SF-268 CNS; -93.4% (active) in the test on SF-295 CNS; -42.9% (active) in the test on SF-539 CNS; -17.3% (active) with UACC-257 melanoma. Moreover, in the test on M14 melanoma, the growth was -79% (active).
For the molecule `O=C(Nc1ccccc1)c1cc(Cl)ccc1O`, the growth with NCI-H23 lung is 53% (inactive); with NCI-H226 lung, 74% (inactive); in the test with HOP-62 NSCLC, 63.5% (inactive); in the test on NCI-H460 lung, 37.4% (inactive); in the test with NCI-H522 lung it was 10.3% (inactive); in the test with A549/ATCC NSCLC, 33.7% (inactive). Also, the growth in the test on 786-0 renal was 59.7% (inactive); in the test on COLO 205 colon, 109% (inactive); with DU-145 prostate it was 83.7% (inactive); in the test with K-562 leukemia, 33.8% (inactive); in the test with MALME-3M melanoma, 40.3% (inactive); in the test on MDA-MB-231 breast, 70.6% (inactive). Also, the growth with RXF 393 renal is 79.9% (inactive); in the test with SF-268 CNS, 66.5% (inactive); in the test on SF-295 CNS, 73.1% (inactive); with SF-539 CNS, 53.2% (inactive); in the test with UACC-257 melanoma it was 14.9% (inactive); in the test with M14 melanoma it was 50.9% (inactive).
In the case of `Nc1nc(N)c2c(ccc3c2ccn3Cc2cccc([N+](=O)[O-])c2)n1`, the growth is -74.8% (active) in the test with NCI-H23 lung; -86.6% (active) in the test with NCI-H226 lung; -83.7% (active) in the test with HOP-62 NSCLC; -88.6% (active) in the test with NCI-H460 lung; -72.1% (active) in the test with HOP-92 NSCLC; -84.3% (active) in the test with NCI-H522 lung. The growth in the test on A549/ATCC NSCLC is -83% (active); in the test with 786-0 renal, -89.6% (active); with COLO 205 colon, -88.9% (active); in the test on DU-145 prostate, -97% (active); in the test with K-562 leukemia, 31.8% (inactive); in the test with MALME-3M melanoma, -82.7% (active). In addition, the growth in the test with MDA-MB-231 breast was -87.9% (active); in the test with RXF 393 renal it was -83.6% (active); in the test with SF-268 CNS, -78% (active); in the test on SF-295 CNS, -93.3% (active); in the test with SF-539 CNS it was -96.7% (active); with UACC-257 melanoma, -78.9% (active). Further, the growth in the test with M14 melanoma was -83.2% (active).
Regarding `Cc1ccnc(NC(c2ccccc2)c2ccc3cccnc3c2O)c1` (stereo not given), the growth in the test with NCI-H23 lung was 47.8% (inactive); with NCI-H226 lung it was 57.8% (inactive); with HOP-62 NSCLC it was 54.1% (inactive); with NCI-H460 lung, 5.96% (active); with HOP-92 NSCLC, 67.8% (inactive); in the test on NCI-H522 lung it was 7.12% (active). The growth is 39% (inactive) in the test with A549/ATCC NSCLC; 34.1% (inactive) with 786-0 renal; 36.8% (inactive) in the test on COLO 205 colon; 47.8% (inactive) with DU-145 prostate; 21.4% (inactive) in the test with K-562 leukemia; 62.4% (inactive) with MALME-3M melanoma. The growth is 48.5% (inactive) in the test on MDA-MB-231 breast; 66.9% (inactive) with RXF 393 renal; 34.7% (inactive) with SF-268 CNS; 26% (inactive) in the test on SF-295 CNS; 24.7% (inactive) in the test with SF-539 CNS; 41.7% (inactive) with UACC-257 melanoma. The growth in the test on M14 melanoma was 36.8% (inactive).
Regarding `Cc1ccc(NS(=O)(=O)c2ccc(C)cc2)cc1`, the growth with NCI-H23 lung is 100% (inactive) and 98.2% (inactive); in the test with NCI-H226 lung it was 95.9% (inactive) and 88.6% (inactive); with HOP-62 NSCLC, 98.5% (inactive) and 92.7% (inactive); in the test on NCI-H460 lung, 107% (inactive) and 106% (inactive); in the test with HOP-92 NSCLC, 100% (inactive) and 96.7% (inactive); with NCI-H522 lung, 97.9% (inactive) and 77.9% (inactive). For the same molecule, the growth in the test with A549/ATCC NSCLC is 88.1% (inactive) and 107% (inactive); in the test with 786-0 renal, 100% (inactive) and 99.3% (inactive); with DU-145 prostate, 101% (inactive) and 104% (inactive); in the test on K-562 leukemia it was 85.7% (inactive) and 101% (inactive); in the test on MALME-3M melanoma it was 105% (inactive) and 101% (inactive); with MDA-MB-231 breast, 103% (inactive) and 107% (inactive). Moreover, the growth with RXF 393 renal is 103% (inactive) and 96.1% (inactive); with SF-268 CNS, 97.8% (inactive) and 93.1% (inactive); in the test on SF-295 CNS, 95.5% (inactive) and 93.4% (inactive); in the test with SF-539 CNS, 111% (inactive) and 101% (inactive); in the test with UACC-257 melanoma, 89.8% (inactive) and 77.2% (inactive); with M14 melanoma, 98% (inactive) and 99.2% (inactive).
As for `C=CCOc1ccc(N=NC(C#N)C#N)cc1`, the growth with NCI-H23 lung was 75.7% (inactive); in the test on NCI-H226 lung, 84.5% (inactive); with HOP-62 NSCLC, 52.3% (inactive); in the test on NCI-H460 lung, 104% (inactive); in the test on NCI-H522 lung it was -12.9% (active); with A549/ATCC NSCLC, 86.3% (inactive). The growth in the test with 786-0 renal was 78.8% (inactive); with COLO 205 colon it was 22.1% (inactive); in the test on DU-145 prostate it was 77.8% (inactive); in the test on K-562 leukemia it was 38.2% (inactive); with MALME-3M melanoma, 3.69% (active); in the test on MDA-MB-231 breast it was 69.7% (inactive). The growth with RXF 393 renal is 51.1% (inactive); with SF-268 CNS, 102% (inactive); with SF-295 CNS, 92.7% (inactive); with SF-539 CNS it was 87% (inactive); in the test with UACC-257 melanoma it was 42.1% (inactive); with M14 melanoma, 66.4% (inactive).
For `COc1ccccc1OC(=O)Oc1ccccc1OC`, the growth was 101% (inactive) and 95.5% (inactive) in the test with NCI-H23 lung; 99.7% (inactive) and 106% (inactive) with NCI-H226 lung; 120% (inactive) and 100% (inactive) with HOP-62 NSCLC; 108% (inactive) and 104% (inactive) in the test with NCI-H460 lung; 108% (inactive) and -0.941% (active) with HOP-92 NSCLC; 85.3% (inactive) and 92.5% (inactive) with NCI-H522 lung. The growth in the test with A549/ATCC NSCLC is 90.1% (inactive) and 109% (inactive); with 786-0 renal, 103% (inactive) and 96.6% (inactive); in the test with COLO 205 colon, 123% (inactive) and 104% (inactive); in the test with DU-145 prostate it was 112% (inactive) and 96% (inactive); with K-562 leukemia, 125% (inactive) and 104% (inactive); in the test with MALME-3M melanoma, 94.8% (inactive) and 98.5% (inactive). Moreover, the growth in the test with MDA-MB-231 breast was 103% (inactive) and 107% (inactive); in the test on RXF 393 renal, 102% (inactive) and 113% (inactive); in the test on SF-268 CNS, 111% (inactive) and 94.9% (inactive); in the test on SF-295 CNS it was 106% (inactive) and 103% (inactive); with SF-539 CNS it was 121% (inactive) and 103% (inactive); in the test on UACC-257 melanoma it was 97.6% (inactive) and 115% (inactive). For the same molecule, the growth with M14 melanoma is 103% (inactive) and 99.7% (inactive).
